# Laboratory results reported in PubChem BioAssay (Tox21).
# Records with an inconclusive call do not appear. Active and inactive are the calls of the source. Calls come from the whole dose curve; as a rule, active = well fitted cell-killing curve with a large enough effect in the repeat runs; inconclusive = weak or mixed curves; inactive = flat fitted curve, though single readings scatter.
# Experiment: qHTS assay to identify small molecule antagonists of the estrogen related receptor (ERR) signaling pathway - cell viability counter screen (AID 1224818)
# Settings: ERR reporter cell line viability counter screen; series mostly up to 46.1 µM; viability change, negative = cytotoxic: at the top concentration
# Source text: National Center for Advancing Translational Sciences [NCATS]
# NIH Chemical Genomics Center [NCGC]
# U.S. Environmental Protection Agency [EPA]
# National Institutes of Environmental Health Sciences [NIEHS]
# National Toxicology Program [NTP]
# U.S. Food and Drug Administration [FDA]
# Estrogen related receptors (ERRs), the first orphan nuclear receptors discovered, play an important role in the control of cellular energy metabolism. ERRs are required for high-energy production in response to the environmental challenges. ERR-alpha was also identified as an adverse marker for breast cancer progression; ERR-alpha-positive tumors have a poor prognosis. To screen and to identify environmental compounds that perturb the ERR signaling pathways could provide valuable information for potential therapeutic or preventive measures in the treatment of metabolic disease. To differentiate true ERR antagonists or agonist from cytotoxic substances, the assay is multiplexed with cell viability assay.
# Tox21 Assay Protocol Summary:
# The ERR cells were dispensed at 2,000 cells/5 ul/well in 1536-well white plates using a Multidrop dispenser. After the assay plates were incubated at a 37 C/5% CO2 incubator for 6 hours, 23 nL of compounds dissolved in DMSO, positive and negative controls or DMSO only was transferred to the assay plate by a pin tool. The plates were incubated at 37 C for 17.5 hours. 1 ul/well of CellTiter-Fluor reagent was added into the assay plates using a Flying Reagent Dispenser. After 30 min incubation at 37 C/5% CO2, the fluorescence intensity in the plates was measured using a ViewLux plate reader.
# % is set by controls: 0 for no effect and ±100 for the full control effect.
row,Structure (SMILES),"viability change, negative = cytotoxic"
1,C=CCc1ccccc1OCC(O)CNC(C)C (stereo not drawn),6.19% (inactive)
2,CN1C(=O)c2ccccc2C1=O,-1.3% [at 92.2 µM] (inactive)
3,Nc1nc2ccc([N+](=O)[O-])cc2s1,-17.3% [at 92.2 µM] (inactive)
4,O=C(O)CCc1nc(-c2ccccc2)c(-c2ccccc2)o1,11% (inactive)
5,NC1[C@H]2CN(c3nc4c(cc3F)c(=O)c(C(=O)O)cn4-c3ccc(F)cc3F)C[C@@H]12 (stereo partly drawn),-11.8% (inactive)
6,O=C(CCc1ccc(O)cc1)c1c(O)cc(O)cc1O,-13.7% (inactive)
7,OCCN1CCN(CCCN2c3ccccc3Sc3ccc(Cl)cc32)CC1,-22.7% (inactive)
8,COc1ccccc1N1CCN(CC(O)COc2cccc3ccccc23)CC1 (stereo not drawn),-18.8% (inactive)
9,CCOC(=O)C1=C(C)NC(C)=C(C(=O)OC)C1c1cccc(Cl)c1Cl (stereo not drawn),-20.6% (inactive)
10,C[C@H]1c2cccc(O)c2C(O)=C2C(=O)[C@]3(O)C(O)=C(C(N)=O)C(=O)[C@@H](N(C)C)[C@@H]3[C@@H](O)[C@@H]21,15.6% (inactive)
11,CN(C)CCC=C1c2ccccc2C=Cc2ccccc21,-2.72% (inactive)
12,Cc1ccc(Cl)c(Nc2ccccc2C(=O)O)c1Cl,-2.18% (inactive)
13,CC(C)COCC(CN(Cc1ccccc1)c1ccccc1)N1CCCC1 (stereo not drawn),13.8% (inactive)
